Assay outcomes deposited in PubChem by National Center for Advancing Translational Sciences (NCATS).
Sm TGR block: qHTS Assay for the Inhibitors of Schistosoma Mansoni Peroxiredoxins; Schistosoma mansoni thioredoxin glutathione reductase (TGR), Q962Y6; purified TGR, DTNB reduction, TNB absorbance 405 nm; Potency, µM (titrated, usually from 114 µM), for the others: at the highest dose activity change, negative = inhibition, most hits filed as inhibitors; hit rate 3% among 360,000; AID 485364, 2010; note: potency is the fitted concentration of half-maximal effect; % is set by controls: 0 for no effect and ±100 for the full control effect; nearly all actives have a fitted effect of over 60% in size
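Kinetic colorimetric format: TGR-catalysed, NADPH-driven DTNB reduction monitored via TNB absorbance. Enzyme dispensed at 20 nM; compound exposure 15 min at room temperature before reaction start.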
Cycloheximide cs: Cycloheximide Counterscreen for Small Molecule Inhibitors of Shiga Toxin; cell reporter, cycloheximide protein synthesis inhibition counterscreen; max response, %; hit rate 12% among 300,000; AID 2314, 2010; in the data active = max response mostly above about 13%, no sharp cut-off; inactive = mostly below about 14%; note: read at 38.3 µM for the half of the compounds with a filed dose; 0% is about no effect
FBPA Giardia inh: qHTS Assay for Inhibitors of Fructose-1,6-bisphosphate Aldolase from Giardia Lamblia | A8B2U2 | purified Giardia FBPA | Potency, µM (titrated, usually from 59.6 µM), for the others: at the top dose activity, negative = inhibition, hits mostly inhibitors | hit rate 0.71% among 290,000 | AID 2451, 2010; note: potency is the fitted concentration of half-maximal effect; % is set by controls: 0 for no effect and ±100 for the full control effect; nearly all actives have a fitted effect of over 55% in size
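Giardia FBPA (40 nM reagent) was preincubated 10 min at RT with compound (up to 57.5 uM final), then substrate plus GAPDH/TPI/NAD/arsenate coupling system with diaphorase/resazurin was added; resorufin fluorescence (525/598 nm) was read after 20 min.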
Shiga toxin inh: A qHTS for Small Molecule Inhibitors of Shiga Toxin; Vero cells, Shiga toxin protein synthesis inhibition reporter; inhibition, % at 38.7 µM; hit rate 9.2% among 290,000; in the data active = inhibition mostly above about 28%, no sharp cut-off; inactive = mostly below about 43%; note: 0% is about no effect
LmPK inh: qHTS Assay for Inhibitors of Leishmania Mexicana Pyruvate Kinase (LmPK); AID 1721, 2009; Q27686; hit rate 0.37% among 290,000; purified LmPK, Kinase-Glo ATP luminescence, 1 h; Potency, µM (titrated, usually from 57.5 µM), for the others: at the highest dose activity change, negative = inhibition, usual class: inhibitors; note: potency is the fitted concentration of half-maximal effect; % is set by controls: 0 for no effect and ±100 for the full control effect
Target sequence (Q27686 whole entry, looked up): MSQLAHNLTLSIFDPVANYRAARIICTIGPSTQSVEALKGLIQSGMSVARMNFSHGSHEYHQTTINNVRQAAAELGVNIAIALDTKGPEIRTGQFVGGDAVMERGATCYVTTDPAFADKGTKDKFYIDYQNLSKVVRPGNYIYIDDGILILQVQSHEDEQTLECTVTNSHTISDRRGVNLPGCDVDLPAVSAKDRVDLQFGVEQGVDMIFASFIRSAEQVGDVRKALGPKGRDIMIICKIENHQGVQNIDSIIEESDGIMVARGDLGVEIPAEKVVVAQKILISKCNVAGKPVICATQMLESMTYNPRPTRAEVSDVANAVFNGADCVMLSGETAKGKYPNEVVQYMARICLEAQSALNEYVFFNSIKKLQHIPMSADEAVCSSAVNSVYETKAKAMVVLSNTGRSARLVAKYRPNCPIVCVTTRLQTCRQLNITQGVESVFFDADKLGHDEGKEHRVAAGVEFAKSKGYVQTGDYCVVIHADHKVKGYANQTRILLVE
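0.1 nM LmPK, 0.5 mM PEP, 0.1 mM ADP; 50 mM imidazole pH 7.2, 7 mM MgCl2, 50 mM KCl; 1 h RT. Kinase-Glo luminescence readout, normalized to no-enzyme (full inhibition) and uninhibited wells.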
TbPYK inhibitor: qHTS of Trypanosoma Brucei Inhibitors; pyruvate kinase (Trypanosoma brucei), Q57TT1; TbPYK enzyme, Kinase-Glo Plus ATP luminescence, 45 min; Potency, µM (highest dose often 76.8 µM), for the others: at the highest dose activity, negative = inhibition, most hits filed as inhibitors; hit rate 0.12% among 410,000; AID 624173, 2012; note: potency is the fitted concentration of half-maximal effect; % is set by controls: 0 for no effect and ±100 for the full control effect; nearly all actives have a fitted effect of over 50% in size
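Assay buffer: 50 mM TEA pH 7.2, 100 mM KCl, 10 mM MgCl2, 0.05% BSA, 0.01% Tween-20. Pyruvate kinase from T. brucei plus substrate met compound, then ADP (130 uM final). Luminescence was read post 45 min RT.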
* = called active by the depositor; u = inconclusive; x = no result given. Many of the other results were omitted from the sample, so hits are more common in it than they were. Unless noted, calls come from the whole dose curve; as a rule, active = well fitted curve in the direction sought with a large enough effect; inconclusive = small, poorly fitted or top-dose-only effect, or another doubt; inactive = no such curve, though single readings can be large; an effect the other way counts as inactive or inconclusive.

SMILES	Sm TGR block	Cycloheximide cs	FBPA Giardia inh	Shiga toxin inh	LmPK inh	TbPYK inhibitor
CCC(C)c1ccccc1NC(=O)COC(=O)C1=NN(c2ccccc2)C(=O)CC1 (stereo not drawn)	x	x	x	x	x	2.8%
CCn1c(=O)cc(SCC(=O)N2CCN(c3cc(C)ccc3C)CC2)c2ccccc21	5.5%	x	x	x	x	-2.1%
Cc1ccc(C(=O)CSc2nccn2-c2ccccc2)cc1	5.0%	48.9*	-3.0%	143.3*	3.3%	-8.2%
Cc1cc(C)n(C(=O)CCCC(=O)n2nc(C)cc2C)n1	0.0%	-3.3	0.1%	-5.4	-2.6%	0.7%
CCOC(=O)c1ccc(N2C(=O)c3[nH]nc(-c4ccccc4)c3C2c2ccc(CC)cc2)cc1 (stereo not drawn)	7.2%	x	x	x	x	0.2%
CCCn1nnc(NC(=O)c2cccc(OCC(C)C)c2)n1	-0.1%	39.1*	12.1%	71.1*	-4.5%	12.0%
COc1ccccc1OCCNC(=O)c1cc(F)c(F)cc1Cl	-10.2%	29.9*	0.6%	25.5*	1.2%	-2.6%
O=S(=O)(Nc1cccc2cccnc12)c1ccccc1Br	x	28.4*	x	-2.6	x	x
O=C(CSc1ccc2nnc(-c3cccnc3)n2n1)Nc1ccc(F)cc1F	1.9%	0.6	x	-3.7	-5.8%	-6.0%
O=C(Nc1ccc(SC(F)F)cc1)c1ccccc1F	-4.7%	45.1*	-9.4%	92.4*	0.4%	6.9%
O=C(COC(=O)c1ccccc1)Nc1ccc(Cl)cn1	-1.8%	15.3	13.2%	65.6	-0.3%	1.8%
CC(C)c1onc(C(=O)N(C)C2CCCCC2)c1[N+](=O)[O-]	1.2%	25.7*	-0.3%	23.0	-1.7%	-2.5%
CCS(=O)(=O)Nc1cccc(C2=NN(S(=O)(=O)c3ccccc3)C(c3ccco3)C2)c1 (stereo not drawn)	28.2µM*	12.0	-4.4%	-3.4	-0.4%	-5.6%
CC(C)Cc1cc(C(=O)Nc2cccnc2)no1	-1.2%	35.4*	-0.4%	111.2*	-9.8%	-3.2%
N/C(=N\OC(=O)CCCOc1ccccc1)c1ccncc1	12.3%	-2.9	1.1%	18.6	-4.4%	-5.5%
Cc1ccc(N2C(=O)N3[C@H](c4ccc(Cl)cc4)[C@@H]4C(=O)N(C5CCCCC5)C(=O)[C@@H]4[C@]3(Cc3ccccc3)C2=O)cc1	9.9%	9.7*	1.6%	19.3*	-3.3%	0.6%
O=C(COC(=O)c1ccc[nH]c1=O)Nc1ccc(N2CCCCC2)cc1	x	x	x	x	x	-12.2%
COc1ccc(-c2nc3cnc(N4CCOCC4)nc3n(-c3ccccc3)c2=O)cc1	x	x	7.0%	x	x	x
Cc1ccc(CN2CCNC(=O)C2CC(=O)N(C)C2CCOCC2)cc1 (stereo not drawn)	44.7µM*	-0.8	u	-6.3	-7.9%	2.9%
CN1[C@@H](COCc2ccccc2)C=CS1(=O)=O	x	x	x	x	x	6.6%
CC(C)n1nnc(-c2ccc(OCc3ccccc3F)cc2)n1	-5.5%	26.3*	1.5%	x	-2.8%	-11.2%
O=C(Nc1ccc2c(c1)OCCO2)c1c(F)cccc1F	-2.9%	41.1*	-5.2%	74.1*	-14.2%	-4.6%
CCN1CCN(c2ccc(NC(C)=O)cc2Cl)CC1	x	1.1	3.0%	6.6	1.0%	-15.5%
CCOc1ccc(C(NC(=O)/C=C/c2ccco2)c2ccc(OC)c(OC)c2)cc1 (stereo not drawn)	44.7µM*	8.2	0.0%	12.4	5.0%	-17.6%
COc1cc(OC)cc(-c2nc(-c3ccccc3OC)no2)c1	-11.3%	4.5	3.5%	31.2	-0.3%	-12.7%
O=C(OCc1nnc(-c2ccc([N+](=O)[O-])cc2)o1)C1CC(=O)N(CCc2ccccc2)C1 (stereo not drawn)	89.1µM*	x	x	x	x	-15.5%
COc1ccc(C(=O)N2CCC[C@@]3(CCN(c4ccccn4)C3)C2)cc1	x	x	-6.2%	x	x	0.0%
N#Cc1ccc(C[C@@H](NS(=O)(=O)c2ccc(C(=O)O)cc2)C(=O)O)cc1	-3.8%	-2.8	0.0%	-5.3	x	x
Cc1cc(C)cc(NC(=O)CCc2c(C)nc3c(c2C)c(=O)n(C)c(=O)n3C)c1	-0.2%	x	x	x	x	-13.3%
